This is an account of results in ChEMBL document CHEMBL1157539, “Thousands of chemical starting points for antimalarial lead identification” (Nature, 2010).

This test deals with Plasmodium falciparum. As to the kind of experiment: GSK_TCMDC: Inhibition of Plasmodium falciparum 3D7 in whole red blood cells, using parasite LDH activity as an index of growth. Test compounds present at 2uM. The class given is functional.
In general, Inhibition refers to the percentage by which the read-out fell short of the control. Turning to `O=C(/C=C/c1ccc(Cl)c(Cl)c1)NC1CCN(Cc2ccc(O)cc2)C1.O=C(O)C(F)(F)F` (stereo not drawn), the Inhibition is listed as 97%.

Regarding `Cc1cc(N(C)C)nc(Nc2ccc(NC(=O)C(C)Oc3ccccc3)cc2)n1` (stereo not drawn), the Inhibition was 98%.

As to `O=C(NCc1cccc(F)c1)c1ccc(O)c(-c2cc(Cl)cc(Cl)c2)c1`, the Inhibition turned out to be 99%.

`O=C(CCc1cccnc1)Nc1cccc(-c2ccc(-c3nc4cc(C(F)(F)F)ccc4[nH]3)cc2)c1` showed an Inhibition of 93%.

The compound `CCOc1ccc2[nH]c(C)cc(=NN=Cc3ccccc3)c2c1` came in with an Inhibition of 96%.

On to `CCOC(=O)C(C#N)NC(=O)C=Cc1ccccc1` (stereo not drawn), for which the Inhibition was 96%.

Compound `CN(C)Cc1ccc(-c2ccc(NC(=O)c3ccc4c(=O)n(Cc5ccoc5)cnc4c3)cc2)cc1` registered an Inhibition of 80%.

The compound `Cc1nc(-c2ccc(-c3ccc(NC(=O)c4coc5ccc(N6CC(C)N(C)C(C)C6)cc45)cc3)c(C)c2)no1.Cl` (stereo not drawn) displayed an Inhibition of 96%.

As for `Cc1cc(N[C@@H](Cc2ccccc2)C(=O)Nc2ccccc2)nc(NCCc2cccs2)n1.O=C(O)C(F)(F)F`, the Inhibition is recorded as 100%.

Take `O=C(NCCN1CCN(S(=O)(=O)c2ccc(OC3CCNCC3)c(Br)c2)CC1)c1ccc(Cl)c(Cl)c1.O=C(O)C(F)(F)F`: the Inhibition is given as 89%.

Take `COc1ccc2nc(-c3ccccc3)cc(NCCCNc3cc(-c4ccccc4)nc4ccc(OC)cc34)c2c1.Cl`: the Inhibition turned out to be 99%.

Regarding `CS(=O)(=O)CCNCc1nc(-c2ccc3c(Nc4ccc(Oc5ccccn5)cc4)ccnc3c2)cs1`, the Inhibition is 100%.

Compound `CCCCCCNC(=O)c1nn(CCN2CCC(N3CCCC3)CC2)cc1-c1ccc(Cl)c(Cl)c1` returned an Inhibition of 100%.
